The record followed here is PubChem BioAssay.

The test system of test [1] is Plasmodium falciparum Sir2 (PF13_0152, Sir2A). In words: Plasmodium falciparum Sir2A binding compounds – biochemical, small-molecule microarray, 635 nm fluorescence, primary screen (AID 1098).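 Also: score merges spot fluorescence intensity with its signal-to-noise ratio.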 Particulars: fluorescence 635 nm, higher = more signal.
Test [2] can be described thus: probe aDKK1 binding to arrayed compounds – biochemical, biotinylated probe, 635/667 nm fluorescence, primary screen (AID 1099).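 Also: score merges 667nm spot fluorescence with signal to noise across triplicate slides.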 The note with it: small-molecule microarray, higher = more signal.
Test [3] can be described thus: probe aCHRDL2 binding to arrayed compounds – biochemical, biotinylated probe, 635/667 nm fluorescence, primary screen (AID 1100). Particulars: small-molecule microarray, higher = more signal.
A short description of test [4]: change in splice reporter luminescence, either direction, cell-based, HEK293, spliceosome inhibition project, primary screen (AID 1101).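 Also: HEK293 cells carrying a splicing-competent luciferase reporter gene; test concentration not given here.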 Particulars: HEK293 splicing luciferase reporter, 24 h, higher = more signal, called active from +8 up or from −8 down. A general note: In a reporter assay the amount or activity of a reporter protein is the signal.
In test [5] the target is Fibroblast growth factor 10 (Homo sapiens) (UniProt O15520). Description: compounds binding fibroblast growth factor 10 – biochemical, small-molecule microarray, 635 nm fluorescence, primary screen (AID 1102). The note with it: FGF10 binding, fluorescence 635 nm, higher = more signal.
Fibroblast growth factor 10 (Homo sapiens), sequence (O15520 whole entry, looked up): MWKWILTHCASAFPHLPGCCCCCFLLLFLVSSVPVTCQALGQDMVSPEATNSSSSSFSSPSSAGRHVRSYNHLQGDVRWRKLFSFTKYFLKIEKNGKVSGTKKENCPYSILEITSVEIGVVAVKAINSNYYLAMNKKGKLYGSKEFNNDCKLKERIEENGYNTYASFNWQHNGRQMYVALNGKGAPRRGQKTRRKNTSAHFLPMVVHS
In test [6] the test system is glycogen synthase kinase-3 (GSK3A per assay name; protocol says GSK3B). Description: compounds binding glycogen synthase kinase-3 – biochemical, small-molecule microarray, 635 nm fluorescence, GSK3A, primary screen (AID 1103). Also: the record names both GSK3A and GSK3B. Particulars: fluorescence 635 nm, higher = more signal.
The target in test [7] is Epidermal growth factor receptor (Homo sapiens) (UniProt P00533). Description: compounds binding epidermal growth factor receptor – biochemical, small-molecule microarray, 635 nm fluorescence, primary screen (AID 1104).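 Also: score merges 667 nm emission intensity with spot signal to noise over triplicate slides.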 The note with it: EGFR binding, higher = more signal.
Epidermal growth factor receptor (Homo sapiens), sequence (P00533 whole entry, looked up): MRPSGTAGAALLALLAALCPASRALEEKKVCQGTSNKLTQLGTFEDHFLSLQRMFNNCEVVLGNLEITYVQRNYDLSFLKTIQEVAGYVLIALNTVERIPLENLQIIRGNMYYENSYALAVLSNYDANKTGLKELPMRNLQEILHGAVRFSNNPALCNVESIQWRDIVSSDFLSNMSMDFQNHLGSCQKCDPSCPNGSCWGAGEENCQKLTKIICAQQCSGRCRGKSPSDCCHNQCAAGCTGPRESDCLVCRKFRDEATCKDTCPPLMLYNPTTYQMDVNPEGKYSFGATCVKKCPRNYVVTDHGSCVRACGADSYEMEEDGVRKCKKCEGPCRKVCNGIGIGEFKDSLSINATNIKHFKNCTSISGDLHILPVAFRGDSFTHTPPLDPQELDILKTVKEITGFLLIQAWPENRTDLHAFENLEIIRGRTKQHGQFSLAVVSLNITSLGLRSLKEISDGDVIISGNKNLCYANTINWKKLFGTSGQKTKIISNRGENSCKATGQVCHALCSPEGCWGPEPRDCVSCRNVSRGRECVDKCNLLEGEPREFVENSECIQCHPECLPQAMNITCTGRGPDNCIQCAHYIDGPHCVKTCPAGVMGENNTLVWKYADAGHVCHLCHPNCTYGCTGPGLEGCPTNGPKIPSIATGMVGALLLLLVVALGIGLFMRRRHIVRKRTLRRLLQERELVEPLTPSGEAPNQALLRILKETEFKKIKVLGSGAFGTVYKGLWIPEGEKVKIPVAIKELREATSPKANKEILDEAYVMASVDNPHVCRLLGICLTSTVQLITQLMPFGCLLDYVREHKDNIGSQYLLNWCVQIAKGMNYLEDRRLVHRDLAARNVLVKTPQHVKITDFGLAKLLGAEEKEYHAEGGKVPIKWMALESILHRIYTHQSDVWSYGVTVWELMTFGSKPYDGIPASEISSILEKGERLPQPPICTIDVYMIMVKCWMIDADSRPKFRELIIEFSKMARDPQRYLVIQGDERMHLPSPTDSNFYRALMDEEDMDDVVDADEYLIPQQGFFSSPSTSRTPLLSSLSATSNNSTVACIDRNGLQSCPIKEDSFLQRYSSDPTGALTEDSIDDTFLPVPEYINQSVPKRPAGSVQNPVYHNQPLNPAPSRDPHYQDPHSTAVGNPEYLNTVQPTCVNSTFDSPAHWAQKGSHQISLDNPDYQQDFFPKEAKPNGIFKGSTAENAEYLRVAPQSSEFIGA
In test [8] the target is Follistatin-related protein 3 (Homo sapiens) (UniProt O95633). In words: compounds binding follistatin-related protein 3 – biochemical, small-molecule microarray, 635 nm fluorescence, primary screen (AID 1105).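 Also: score merges emission near 667 nm and signal to noise per printed spot across three slides.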 Particulars: FSTL3 binding, higher = more signal.
Follistatin-related protein 3 (Homo sapiens), sequence (O95633 whole entry, looked up): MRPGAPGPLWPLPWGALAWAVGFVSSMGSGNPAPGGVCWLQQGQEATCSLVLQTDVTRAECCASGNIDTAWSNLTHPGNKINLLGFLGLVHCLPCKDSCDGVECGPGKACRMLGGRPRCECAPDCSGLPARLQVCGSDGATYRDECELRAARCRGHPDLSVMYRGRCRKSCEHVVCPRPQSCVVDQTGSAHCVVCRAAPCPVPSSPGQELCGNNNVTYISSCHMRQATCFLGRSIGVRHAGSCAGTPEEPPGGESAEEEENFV
In test [9] the target is Dickkopf-related protein 1 (Homo sapiens) (UniProt O94907). Description: small molecules binding DKK1 protein – biochemical, small-molecule microarray, 635 nm fluorescence scan, primary screen (AID 1106).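 Also: score merges emission near 667 nm with signal to noise over three replicate slides.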 Particulars: higher = more signal.
Dickkopf-related protein 1 (Homo sapiens), sequence (O94907 whole entry, looked up): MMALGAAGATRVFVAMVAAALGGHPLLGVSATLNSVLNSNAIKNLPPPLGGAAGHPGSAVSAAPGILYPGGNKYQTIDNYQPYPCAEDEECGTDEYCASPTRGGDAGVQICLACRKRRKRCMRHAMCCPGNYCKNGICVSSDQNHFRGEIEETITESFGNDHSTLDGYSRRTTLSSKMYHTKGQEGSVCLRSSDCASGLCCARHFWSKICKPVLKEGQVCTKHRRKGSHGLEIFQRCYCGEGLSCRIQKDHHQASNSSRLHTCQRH
Test [10] concerns Inhibin beta A chain (activin A). In words: small molecules binding activin A – biochemical, small-molecule microarray, 635 nm fluorescence scan, primary screen (AID 1107).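 Also: mouse activin A protein probed at 4.33 µg/mL on printed slides; score merges bound-protein fluorescence near 667 nm with spot signal-to-noise.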 Particulars: INHBA, higher = more signal.
For test [11], the system named is Human papillomavirus type 1a protein E7 (residues 44-93). Description: small molecules binding HPV E7 44-93 – biochemical, small-molecule microarray, residues 44-93, 635 nm fluorescence, primary screen (AID 1108).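 Also: E7 fragment applied at 1 µg/mL in TBST for 1 h at 4 C; score combines spot fluorescence with its signal to noise ratio.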 The note with it: fluorescence 635 nm, higher = more signal.
Test [12] can be described thus: hepatitis C replication reporter changes, two-sided – Huh7 cells, luciferase reporter, HCV replication inhibitor project, primary screen (AID 1109).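 Also: huh7 hepatoma cells harbouring a luciferase neomycin HCV replicon reporter; luciferase luminescence as measure of HCV replicon replication; test concentration not given here.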 The note with it: Huh7 HCV replicon luciferase reporter, 48 h; higher = more signal.
Test [13] addresses Left-right determination factor 2 (Homo sapiens) (UniProt O00292). Description: small molecules binding LEFTY2 protein – biochemical, small-molecule microarray, 635 nm fluorescence scan, primary screen (AID 1110). The note with it: higher = more signal.
The target in test [14] is Calmodulin-1 (Homo sapiens) (UniProt P0DP23). In words: small molecules binding calmodulin-1 with EGTA – biochemical, small-molecule microarray, Cy5-labelled CALM1, profiling panel (AID 1111).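 Also: labelled calmodulin applied in Tris saline Tween buffer holding calcium plus EGTA and DTT.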 Particulars: Cy5-CALM1 binding fluorescence, higher = more signal.
Test [15] shares this target. In words: small molecules binding Ca-loaded calmodulin-1 – biochemical, small-molecule microarray, Cy5-labelled CALM1, plus calcium, artefact control for SMM control-protein annotation, profiling panel (AID 1112).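 Also: score merges spot fluorescence with signal to noise from triplicate slides.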 Particulars: Cy5-CALM1 binding fluorescence, higher = more signal.
The nature of test [16]: probe aWnt5a binding to arrayed compounds – biochemical, biotinylated probe, 635/667 nm fluorescence, primary screen (AID 1113).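 Also: score merges 667 nm fluorescence intensity with signal-to-noise per printed feature.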 Particulars: small-molecule microarray, higher = more signal.
Test [17] is described as follows: probe aShh binding to arrayed compounds – biochemical, biotinylated probe, 635/667 nm fluorescence, primary screen (AID 1114).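 Also: probe is biotin-labelled aShh protein from a stem cell growth factor screen; measures binding of labelled protein to compounds printed on the slide; score merges feature fluorescence at 667 nm with signal-to-noise.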 The note with it: small-molecule microarray, higher = more signal.
Test [18] can be described thus: probe aNog binding to arrayed compounds – biochemical, biotinylated probe, 635/667 nm fluorescence, primary screen (AID 1115).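 Also: probe is biotinylated aNog protein used at 0.15 µg/mL for 1 h at 4 C; z-score combines 667 nm fluorescence of each spot with its signal to noise.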 The note with it: small-molecule microarray, higher = more signal.
Test [19] has as its target Torsin-1A-interacting protein 1 (Homo sapiens) (UniProt Q5JTV8). Description: compound microarray binding of lysate hLAP1 – cell lysate, small-molecule microarray, COS7 lysate, 635/667 nm fluorescence, primary screen (AID 1116). The note with it: 635 nm fluorescence, higher = more signal.
Test [20] concerns the target Alpha-bungarotoxin (Bungarus multicinctus) (UniProt P60615). Description: compounds binding labelled alpha-BTX control protein – biochemical, small-molecule microarray, Alexa647 label, 635/667 nm fluorescence, artefact control for SMM control protein annotation, profiling panel (AID 1117). The note with it: alpha-BTX-A647 binding fluorescence, higher = more signal.

The source made the active and inactive calls.

Left-right determination factor 2 (Homo sapiens), sequence (O00292 whole entry, looked up): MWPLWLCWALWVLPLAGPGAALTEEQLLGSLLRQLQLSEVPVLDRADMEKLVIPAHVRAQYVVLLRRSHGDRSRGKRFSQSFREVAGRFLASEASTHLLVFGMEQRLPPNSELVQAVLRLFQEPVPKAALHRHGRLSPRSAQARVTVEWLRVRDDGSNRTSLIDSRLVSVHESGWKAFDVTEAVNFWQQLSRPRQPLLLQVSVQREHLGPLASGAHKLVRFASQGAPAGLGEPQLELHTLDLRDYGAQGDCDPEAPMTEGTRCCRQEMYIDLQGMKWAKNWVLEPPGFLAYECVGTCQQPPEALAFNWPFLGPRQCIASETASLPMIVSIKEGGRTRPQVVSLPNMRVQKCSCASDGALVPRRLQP
Torsin-1A-interacting protein 1 (Homo sapiens), sequence (Q5JTV8 whole entry, looked up): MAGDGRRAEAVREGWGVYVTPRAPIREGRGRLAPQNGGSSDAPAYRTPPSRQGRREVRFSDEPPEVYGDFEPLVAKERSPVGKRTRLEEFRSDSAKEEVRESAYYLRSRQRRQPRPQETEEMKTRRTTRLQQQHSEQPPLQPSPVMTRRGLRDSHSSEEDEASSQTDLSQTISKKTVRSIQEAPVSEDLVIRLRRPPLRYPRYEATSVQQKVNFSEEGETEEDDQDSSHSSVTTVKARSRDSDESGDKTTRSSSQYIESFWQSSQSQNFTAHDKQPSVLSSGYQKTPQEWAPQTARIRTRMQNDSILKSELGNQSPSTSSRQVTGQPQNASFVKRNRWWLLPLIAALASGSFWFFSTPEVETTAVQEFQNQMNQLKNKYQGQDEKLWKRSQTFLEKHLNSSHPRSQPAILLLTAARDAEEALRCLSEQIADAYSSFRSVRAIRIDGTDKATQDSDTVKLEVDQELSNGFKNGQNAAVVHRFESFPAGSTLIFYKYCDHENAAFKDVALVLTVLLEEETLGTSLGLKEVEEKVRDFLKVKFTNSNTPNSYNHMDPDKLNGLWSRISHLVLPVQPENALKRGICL
Alpha-bungarotoxin (Bungarus multicinctus), sequence (P60615 whole entry, looked up): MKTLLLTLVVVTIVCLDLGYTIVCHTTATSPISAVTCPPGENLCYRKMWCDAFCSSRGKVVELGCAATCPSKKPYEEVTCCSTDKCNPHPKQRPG

For the compound `Cc1ccc(S[C@]2(C(=O)NCC(F)(F)F)CC(=O)N(Cc3ccccc3C(F)(F)F)[C@@H]2c2ccc(CO)cc2I)cc1`, the composite z-score was 1.46 in test [1]; -0.255 in [2]; 0.956 in [3]; -1.34 in [5]; -1.49 in test [6]; -1.96 in test [7]. The composite z-score in test [8] was -1.28; in [9], -1.7; in test [10], 0.283; in test [11], -0.784; in [13], -2.12; in test [14], -0.423. In addition, the composite z-score is -0.214 in test [15]; -0.0944 in [16]; 0.0483 in [17]; -0.161 in [18]; -0.531 in test [19]; 0.444 in [20]. Besides, the z-score in [4] is -0.0164 (inactive); in [12], -0.414.
Regarding `C#CCN([C@@H](Cc1ccc(O)cc1)C(=O)OC)[C@@H](/C=C/C1CC1)[C@H](O)Cc1ccccc1`, the composite z-score in [1] is -0.189; in [2], -0.236; in test [3], -0.26; in test [5], -0.251; in test [6] it was -0.689; in [7] it was -0.0832. Besides, the composite z-score in test [8] is 0.122; in test [9], 0.103; in test [10], 0.644; in test [11], -0.184; in [13], -0.0906; in test [14], -0.634. Also, the composite z-score in [15] was -1.04; in test [16], -0.0425; in [17] it was -0.223; in [18] it was -0.407; in [19], 0.0583; in test [20] it was -0.0345. The z-score in test [4] was 0.25 (inactive); in test [12] it was -3.
`CC1=C([C@H](O)CCc2ccccc2)[C@H](CO)[C@@H]2C(=O)N(C)C(=O)[C@@H]2C1`: the composite z-score in test [1] was 0.843; in test [2] it was -0.173; in test [3], -0.495; in test [5], 0.383; in test [6], 0.271; in [7] it was 0.243. In addition, the composite z-score in test [8] came to 0.491; in test [9], 0.446; in test [10] it was 0.162; in [11] it was 0.305; in [13], 0.392; in test [14], 0.489. The composite z-score in test [15] was -0.905; in [16], -0.197; in test [17], -0.262; in test [18], -0.416; in [19], 0.185; in [20], 0.224. The z-score is 0.626 (inactive) in test [4] and -0.581 in test [12].
Regarding `O=C1OCCC=C[C@H]2OC34C=CCN(Cn5nnc6ccccc65)C(=O)[C@H]3N(CCCCCCO)C(=O)[C@@H]4C12` (stereo not given in full), the composite z-score is 1.8 in test [1]; -0.0278 in [2]; 0.337 in test [3]; -0.893 in [5]; -0.357 in test [6]; -1.23 in test [7]. Besides, the composite z-score in [8] was -0.822; in test [9], -1.03; in test [10], -0.157; in test [11], -0.607; in test [13], -1.51; in [14], -0.204. Further, the composite z-score in test [15] is 0.646; in test [16] it was -0.208; in test [17], -0.179; in test [18] it was -0.142; in test [19], -0.0637; in test [20], -1.27. Also, the z-score in test [4] was 0.415 (inactive); in test [12], 0.333.
As for `CCCCCCc1nc(C2CC2)cc2c1[Si](C(C)C)(C(C)C)O[C@H]2c1ccccc1`, the composite z-score in test [1] is 0.454; in test [2] it was -0.312; in test [3], -0.191; in test [5], 0.402; in [6], -0.213; in test [7] it was 0.341. In addition, the composite z-score in test [8] was 0.274; in test [9] it was 0.546; in test [10], 0.741; in [11], -1.1; in test [13], 0.359; in test [14], -0.806. Also, the composite z-score in test [15] is -0.852; in [16], -0.154; in [17], -0.157; in [18] it was -0.422; in test [19] it was -0.186; in test [20], -0.271. Further, the z-score in [4] was 0.214 (inactive); in [12] it was -0.0742.
